# Screens: PubChem, several laboratories
# Compounds with a hit are over-represented: about 1.4% of the library has one in this group of screens.
# BCLXL inh = inhibitors of human Bcl-xL, primary screen, biochemical, fluorescence polarization, HTS; Bcl-2-like protein 1 (Homo sapiens), Q07817; GST-Bcl-xL / FITC-Bim BH3 peptide fluorescence polarization; inhibition, % at 10.9 µM; actives 0.7% (n = 320,000);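 active = inhibition above the mean of all tested compounds plus 3 SD, cutoff set per campaign, cut at about 30% in these data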;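 also: inhibitors lower millipolarization by displacing the labeled peptide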
# MCL1 BIM primary = inhibitors of MCL1 binding to BIM-BH3, primary screen, biochemical, fluorescence polarization; Induced myeloid leukemia cell differentiation protein Mcl-1 (Homo sapiens), Q07820; GST-MCL1 / FITC-Bim-BH3 fluorescence polarization; inhibition, % at 10.9 µM; actives 0.68% (n = 320,000);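 active = inhibition above the mean inhibition of all tested compounds plus 3 SD, set per campaign, cut at about 40% in these data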;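 also: higher means more loss of mP so more displacement of Bim peptide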
# eLon inh = inhibitors of E. coli Lon protease, primary screen, biochemical, fluorescence polarization; P0A9M0; purified E. coli Lon protease; inhibition, % at 7.94 µM; actives 0.42% (n = 360,000); in the data active = inhibition above about 13%, passing the limit was not always enough
# Target sequence (P0A9M0 whole entry, looked up): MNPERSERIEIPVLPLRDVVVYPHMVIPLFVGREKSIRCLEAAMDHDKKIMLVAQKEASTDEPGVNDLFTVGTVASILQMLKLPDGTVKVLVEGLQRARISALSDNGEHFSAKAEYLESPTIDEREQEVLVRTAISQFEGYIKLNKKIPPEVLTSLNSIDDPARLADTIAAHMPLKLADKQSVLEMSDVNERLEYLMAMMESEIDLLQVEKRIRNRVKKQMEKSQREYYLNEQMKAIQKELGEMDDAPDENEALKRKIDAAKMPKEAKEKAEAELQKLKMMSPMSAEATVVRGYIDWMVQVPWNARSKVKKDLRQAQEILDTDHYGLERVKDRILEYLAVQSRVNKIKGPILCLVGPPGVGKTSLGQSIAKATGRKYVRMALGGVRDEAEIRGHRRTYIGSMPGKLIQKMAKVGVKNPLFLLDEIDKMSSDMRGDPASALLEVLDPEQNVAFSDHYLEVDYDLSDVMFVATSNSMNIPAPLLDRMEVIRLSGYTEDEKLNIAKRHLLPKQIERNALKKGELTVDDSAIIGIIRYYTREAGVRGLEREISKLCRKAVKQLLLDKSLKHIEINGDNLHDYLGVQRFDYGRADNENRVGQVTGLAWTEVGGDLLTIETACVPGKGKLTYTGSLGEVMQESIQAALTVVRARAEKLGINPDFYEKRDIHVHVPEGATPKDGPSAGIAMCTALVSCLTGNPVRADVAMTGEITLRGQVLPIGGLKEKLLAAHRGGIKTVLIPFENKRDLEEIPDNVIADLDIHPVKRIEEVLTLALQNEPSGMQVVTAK
# GLD-1 TGE inh = GLD-1/TGE RNA complex disruptors, primary screen, biochemical, fluorescence polarization | purified GLD-1 + fluorescein TGE RNA | inhibition, % at 5.96 µM | actives 0.44% (n = 320,000);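 active = percent inhibition above a per-plate cutoff, the plate mean of test compounds plus 3 SD, cut at about 30% in these data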
# MEX-5 binding = MEX-5 zinc finger RNA-binding disruptors – biochemical, C. elegans, fluorescence polarization, MLPCN library, primary screen; Zinc finger protein mex-5 (Caenorhabditis elegans), Q9XUB2; activity score (negative = inhibition of binding), % at 10 µM; actives 0.38% (n = 300,000); MEX-5/FITC-TCR2 RNA binding; stronger effect = lower value;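 active = inhibition past about -25% in most replicates, and total fluorescence under double the plate's negative control median, limit read from the data; inconclusive = replicates evenly split on the limit, or fluorescence at least double controls; inactive = too little inhibition in most replicates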
# Hits are given with their value; - = inactive; ? = inconclusive; . = no result given; + = active, no number.
SMILES,BCLXL inh,MCL1 BIM primary,eLon inh,GLD-1 TGE inh,MEX-5 binding
CC(=O)c1c(N2CCOCC2)nc2ccc(Br)cc2c1-c1ccccc1,-,-,-,-,-
CSc1ccc(CN2CCC2(C)C(=O)Nc2cccc(Oc3ccccc3)c2)cc1 (stereo unspecified),.,.,-,.,.
COc1ccccc1Cc1c(-c2ccc(C)cc2)nc2cc(C)c(Br)c(C)n12,.,.,-,.,.
Cc1ccc(-n2nc3c(=O)n(CC(=O)NCCCc4ccccc4)nc(C)c3c2C)cc1,-,-,-,-,-
N#Cc1ccc2ccn(CC(=O)NC3CCCCCC3)c2c1,-,-,-,-,-
Cc1ccc(NC(=O)CCS(=O)(=O)c2cc3c(cc2Cl)NC(=O)CO3)cc1,-,-,-,-,-26
NC(=O)c1nc2c([nH]c1=O)CCCC2,.,.,-,.,.
O=c1cc(-c2ccc(O)c(O)c2)oc2cc(O)cc(O)c12,-,-,-,-,-33
Cc1ccc(-n2c(N)c(C(=O)Nc3c(C)n(C)n(-c4ccccc4)c3=O)c3nc4ccccc4nc32)cc1C,57,61,.,-,-
Cc1nn(C)c(=O)n1-c1ccccc1,-,-,-,-,-
CC(=O)c1c(O)cc(O)cc1CC(=O)O,-,-,-,-,-29
O=c1[nH][nH]c2cc(=O)n(-c3ccc(Cl)cc3)nc12,-,-,-,-,-32
COc1ccccc1-c1cc(NC=O)c2ncc(-c3cccc(C(F)(F)F)c3)n2c1,.,.,-,.,.
Cc1ccc2c(c1)c(N=Nc1cccc(C(=O)O)c1)c(O)n2C,-,-,-,-,-
CCN(CC)c1ccc(/C=N/NC(=O)c2cccc(S(=O)(=O)Nc3ccccc3OC)c2)c(O)c1,-,-,-,-,-31
CCN(CC)c1ccc2cc(S(=O)(=O)c3ccc(C)cc3)c(=O)oc2c1,-,-,-,-,-77
CC(=O)N(C1=C(Cl)C(=O)c2ccccc2C1=O)C1CCCCC1,-,-,-,-,-48
CCOC(=O)C1(C)CCN1C(=O)c1ccc(C)cc1 (stereo unspecified),.,.,-,.,.
Cc1noc(C)c1-c1ccc(C(=O)NCCc2ccccc2)c2occc12,.,.,-,.,.
COc1ccccc1C(=O)C1CCCN(C(=O)c2cccnc2SC)C1 (stereo unspecified),-,-,-,-,-41
Nc1cc2nsnc2cc1Br,42,41,-,-,-
O=C(c1ccco1)N1CCN(c2ncnc3c(-c4ccc(Cl)cc4)nsc23)CC1,-,-,-,-,-29
CCCCC(=O)N(C)c1c(CC)nc2c(OCCOc3ccccc3)cccn12,.,.,-,.,.
O=C(N/N=C/c1cc(Cl)cc([N+](=O)[O-])c1O)c1ccccc1NS(=O)(=O)c1cccs1,-,-,-,-,-47
COc1ccc2ccccc2c1-c1csc(N)n1,-,-,-,-,-
SMILES,BCLXL inh,MCL1 BIM primary,eLon inh,GLD-1 TGE inh,MEX-5 binding
COc1cccc(OCCn2cc(C=O)c3ccccc32)c1,-,-,-,-,-27
C[C@H](NC(=O)/C=C/[C@H]1O[C@@H](n2ccc(=O)[nH]c2=O)[C@H](O)[C@@H]1O)C(=O)O,.,.,-,.,.
CCCCOc1ccc(Nc2cc(Cl)ccc2C(=O)O)cn1,37,-,-,-,-
COC(=O)C1=C(O)/C(=C\c2cc(C)n(-c3ccccc3C)c2C)N=C1C,42,44,-,-,-
CCN1/C(=C/c2ccc3cccc(C)c3[n+]2CC)Sc2ccccc21,-,-,-,47,?
Cc1ccccc1C(=O)Nc1ccnn1C1CCN(C(C)Cc2ccccc2F)CC1 (stereo unspecified),39,42,-,-,-
O=c1c2ccccc2c(C=Nc2ccccc2O)c(O)n1-c1nccs1,37,-,-,-,-
